According to PubChem BioAssay (NCI):
This is part of a sample that, as a whole, favours compounds with a hit. Of some 83,000 tested, about 20% had one in any assay.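 Testing used 96-well plates and a 48-hour single-concentration exposure. Example: -40 means 40% of the starting cells died.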 Activity calls are given as the source filed them.

test system: OVCAR-8 ovarian; assay: NCI-60 one-dose screen, 48 h (100 = growth as untreated, 0 = no growth, -100 = all killed); conditions: 10 µM unless noted
Experimental: Growth inhibition of the OVCAR-8 human tumor cell line is measured as a screen for anti-cancer activity. Cells are grown in 96 well plates and exposed to the test compound for 48 hours. Compounds are tested at a single concentration, which is 10^-5 M for most compounds. The reported endpoint is percent growth (GI% or GIPRCNT), where numbers from 0 - 100% represent growth inhibition, and numbers from -100% - 0 represent cell death. For example, a value of 40 represents 60% growth inhibition. A value of 0 means no net growth occurred over the course of the experiment. A value of -40 indicates 40% of cells at the beginning of the experiment died by the end of the experiment. A value of -100 means all cells are dead at the end of the experiment.
NCI-60 Human Tumor Cell Lines Screen was performed using the standard one-dose NCI protocol, which is described in more detail at https://dtp.cancer.gov/discovery_development/nci-60/default.htm.
Compounds with GIPRCNT values below 10 were considered active. Activity score was based on GIPRCNT using the following formula: […]
Score is 0 for GIPRCNT values of 100 or above, 50 for GIPRCNT values of 0, and 100 for GIPRCNT values of -100.

Compound	growth
O=C(CN1C(=O)/C(=C\c2ccc(Cl)cc2)SC1=S)Nc1ncc(Cc2ccc(Cl)cc2)s1	101% (inactive)
N#C/C(=C\c1c(-c2ccccc2)[nH]c2ccccc12)S(=O)(=O)c1ccccc1	43.3% (inactive)
O=C(c1ccccc1)N(C(=S)NCCc1ccc(Cl)cc1)c1ccccc1	105% (inactive)
O=C1/C(=C/c2ccc(O)cc2)COc2ccc(O)cc21	108% (inactive)
CCCCCCC(O)(c1ccc(F)cc1)C(CN1CCOCC1)c1ccccc1 (stereo not given)	33.5% (inactive)
COc1cc2nc(NC3CCC3)nc(NC3CCN(C(C)C)CC3)c2cc1OC	58.2% (inactive)
O=c1oc2ccc(I)cc2c(=O)n1-c1ccc(F)cc1F	12.5% (inactive)
O=S1(=O)CCN(Cc2ccccc2)CC1	111% (inactive)
O=C(Nc1ccc(Cl)cc1F)c1cc(I)ccc1O	10.1% (inactive)
O=C(c1nc2ccccc2[nH]1)C1C(c2ccc([N+](=O)[O-])cc2)C2CC3CCCCC3N2[C@@]12C(=O)Nc1cc(Cl)ccc12 (stereo not given in full)	35% (inactive)
COc1ccc(/C=C2\NC(=O)NC2=O)cc1O	98.5% (inactive)
Clc1ncccc1Nc1ccc2nnc(-c3ccncc3)n2n1	99.3% (inactive)
Oc1c(C(Nc2ccccn2)c2cccc(Oc3ccccc3)c2)ccc2cccnc12 (stereo not given)	-85.2% (active)
COc1ccc(-c2cn3c(C(=O)Nc4ccccc4Cl)c(-c4ccccc4)c4c3n2CCCC4)cc1	83.6% (inactive)
O=C(Nc1ccc(I)cc1F)c1cc(F)ccc1O	6.16% (active)
COc1ccc(/C=C/C(=O)c2ccc3cc(OC)c(OC)cc3c2)cc1OC	11.4% (inactive)
c1ccc(-c2ccc(-c3nc4ccccc4[nH]3)cc2)cc1	89.4% (inactive)
COc1ccccc1C(=O)O/N=C(\N)Cc1cccc2ccccc12	78.6% (inactive)
CCN1C(=O)N(CC)C2C1NN=c1s/c(=C3\C(=O)N(CC(C)(C)C)c4ccccc43)c(=O)n12 (stereo not given)	32.7% (inactive)
O=C(Nc1nc2c(s1)CCc1c-2c(Br)n(Cc2ccccc2)c1Br)c1ccccc1	45.4% (inactive)

Compound	growth
COc1cccc(C2=NN3C(C2)c2ccccc2OC3c2ccc(/C=C3\SC(=O)NC3=O)cc2)c1 (stereo not given)	94.8% (inactive)
COc1ccc(C2C3=C(COC3=O)N(CCO)c3cc4c(cc32)CCC4)cc1OC (stereo not given)	26.7% (inactive)
Cn1c(/C=C(\C#N)c2ccccc2)nc2c(N3CCOCC3)nc(Cl)nc21	8.78% (active)
CCN(CC)CCCNc1ccnc2cc3ccccc3cc12	60.1% (inactive)
COc1ccc(/C=C2\N=C(c3ccccc3)N(c3ccc(-c4nc5ccc(C)cc5s4)cc3)C2=O)cc1	92% (inactive)
CCOC(=O)c1ccc2[nH]c(-c3ccccc3)cc(=O)c2c1	97.6% (inactive)
NCCOc1ccccc1/C=C1\c2ccccc2-c2ccc([N+](=O)[O-])cc21	-38.7% (active)
COc1ccccc1C1=C(Br)C(=O)c2nc(C)ccc2C1=O	96.8% (inactive)
O=C(Nc1ccccc1O)c1ccc(Oc2cccc(C(=O)Nc3ccccc3O)c2)cc1	16.7% (inactive)
O=C(CCc1nnc2sc(-c3ccc(Cl)cc3Cl)nn12)c1nc2ncccc2[nH]1	0.0907% (active)
CC1CCCCN1CCCNC(=O)c1ccc2c(c1)sc1nc(-c3ccc(F)cc3)cn12 (stereo not given)	105% (inactive)
O=Cc1cc2ccccc2nc1Nc1nccs1	47.6% (inactive)
Cn1c(C(=O)c2cccc3ccccc23)nc2ccccc21	-1.81% (active)
Cc1cc(Br)c(N)c(Br)c1	101% (inactive)
COc1ccc(-n2c(C(O)c3ccccc3)nn(CN3CCOCC3)c2=S)cc1 (stereo not given)	107% (inactive)
O=C(Nc1ccc(Cl)cc1F)c1cc(F)ccc1O	9.44% (active)
Oc1ccc(-c2nc(-c3ccc4oc5ccc(-c6[nH]c(-c7ccc(O)cc7)nc6-c6ccccc6)cc5c4c3)c(-c3ccccc3)[nH]2)cc1	72.8% (inactive)
CC(C)c1ccc(S(=O)(=O)NC(=O)NC2CCCC2)cc1	98.5% (inactive)
C1CCN(c2nc(N3CCCCC3)nc(N3CCOCC3)n2)CC1	96.4% (inactive)
CN1C(=O)N(C)C2(c3ccccc3)OC(=S)NC12c1ccccc1 (stereo not given)	100% (inactive)
